The list is not random: actives were taken first. Their share in the collection is about 1.2%.
KCNH2 3.1 inh: KCNH2 3.1 (human) potassium channel inhibition; U2OS KCNH2 3.1, thallium flux FluxOr; active compounds read low; activity change, % (tested at about 1.8 µM); 0.95% of 340,000 active; AID 720553;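 active = maximum activity change below -70%; inconclusive = maximum activity change from -70% to -50%; inactive = maximum activity change above -50%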;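 also: thallium influx rate constant from kinetic fluorescence after stimulation buffer; % is scaled to controls: 0 for no effect and ±100 for the full control effect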
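Thallium flux read-out: FluxOr dye with Red40 quencher in HBSS/HEPES, 45 min at RT. Rate constants from kinetic reads were normalized to positive and negative DMSO controls. Cells: U2OS virally expressing the 3.1 isoform.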
Anesthetic bind: candidate novel general anesthetic via apoferritin binding; apoferritin/1-aminoanthracene competitive binding, fluorescence; 0.074% of 350,000 active; P02791; Potency, µM (series often up to 77.5 µM), inactives show at the top dose activity change, negative = displacement, hits mostly inhibitors; also: potency is read from the fitted curve at half-maximal effect; % is scaled to controls: 0 for no effect and ±100 for the full control effect; nearly all actives have a fitted effect of over 20% in size
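10 uM apoferritin + 50% sat. 1-AMA, PBS; cpd 10 min RT; Ex380/Em535 endpoint; normalized to free probe vs complex; 4-param Hill fit; propofol titration as pos. ctrl.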
IDH1 R132H inh: human IDH1 R132H inhibition. IDH1-R132H enzyme, NADPH consumption, diaphorase/resazurin fluorescence. Potency, µM (top dose mostly 76.6 µM), without a hit: at the top dose activity change, negative = inhibition, usual class: inhibitors. 0.093% of 390,000 active. AID 602179; also: potency is read from the fitted curve at half-maximal effect; % is scaled to controls: 0 for no effect and ±100 for the full control effect; nearly all actives have a fitted effect of over 65% in size
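IDH1-R132H (0.5 ug/mL) preincubated 30 min with compound, then NADPH (0.016 mM) and alpha-KG (2 mM) added; 80 min at RT, pH 7.5. Remaining NADPH coupled via diaphorase/resazurin to fluorescence (540/590 nm); concentration-response curves normalized to no-enzyme control.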
hERG WT inh: KCNH2 (human, wildtype) channel inhibition; activity change, % at 1.84 µM; 0.37% of 340,000 active; Q12809; U2OS, BacMam KCNH2, thallium flux FluxOr; active compounds read low; AID 720551;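 active = maximum activity change below -70%; inconclusive = maximum activity change between -70% and -50%; inactive = maximum activity change above -50%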; also: % is scaled to controls: 0 for no effect and ±100 for the full control effect
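U2OS cells were transduced with wild-type KCNH2 virus (2.03 x 10^8 / mL) for 4 h at room temperature, then cultured overnight at 37 C. Thallium flux was read with FluxOr dye. Rate constants were normalized to DMSO controls.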
S-ASM inh: human S-ASM enzyme inhibition. P17405. placental ASM, HMU-PC fluorogenic substrate, 60 min. Potency, µM (titrated, usually from 57.5 µM), for the others: at the top dose activity change, negative = inhibition, usual class: inhibitors. 0.006% of 340,000 active. AID 504937; also: potency is read from the fitted curve at half-maximal effect
Target sequence (P17405 47-631 limits assumed): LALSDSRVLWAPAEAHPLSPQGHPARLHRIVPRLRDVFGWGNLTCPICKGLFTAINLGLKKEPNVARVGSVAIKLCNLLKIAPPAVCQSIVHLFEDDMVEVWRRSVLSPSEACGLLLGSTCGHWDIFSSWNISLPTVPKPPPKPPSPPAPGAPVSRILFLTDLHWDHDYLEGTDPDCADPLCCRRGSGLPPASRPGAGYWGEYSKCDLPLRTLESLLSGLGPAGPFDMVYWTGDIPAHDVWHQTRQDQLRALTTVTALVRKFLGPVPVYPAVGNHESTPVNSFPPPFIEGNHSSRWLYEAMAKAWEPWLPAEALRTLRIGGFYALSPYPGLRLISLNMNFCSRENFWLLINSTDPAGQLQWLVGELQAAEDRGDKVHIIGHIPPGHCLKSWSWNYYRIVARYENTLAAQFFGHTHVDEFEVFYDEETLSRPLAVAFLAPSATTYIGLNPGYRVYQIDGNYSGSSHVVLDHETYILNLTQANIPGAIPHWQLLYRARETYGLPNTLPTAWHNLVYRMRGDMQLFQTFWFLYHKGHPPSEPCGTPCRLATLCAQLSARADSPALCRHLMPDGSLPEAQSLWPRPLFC
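Human placenta-derived ASM preincubated with compound 10 min at room temperature, then reacted with 9 uM (final) fluorogenic HMU-PC substrate for 60 min at 37 C. Stop solution raises pH to 10; fluorescence read at Ex 386/Em 447 nm.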
Starred values were filed as active, the others as inactive; ? = inconclusive; nt = no result given; [ ] = remark or other dose. Unless noted, calls follow the shape of the dose curve; as a rule, active = well fitted inhibition curve with a large enough effect; inconclusive = small, poorly fitted or top-dose-only effect; inactive = no such curve, though single readings can be large or run the other way.

SMILES | KCNH2 3.1 inh | Anesthetic bind | IDH1 R132H inh | hERG WT inh | S-ASM inh
Nc1nc(CN2CCN(c3ccccc3F)CC2)nc(Nc2ccccc2)n1 | -27 | ? | 4% | 25 | -3%
CC1(C)C2CCC1(CS(=O)(=O)N1CCOCC1)C(=O)C2 (centres undefined) | -70* | -10% | 5% | 7 | -1%
COc1ccc2c(c1)c1c(c(=O)n(CCc3ccccc3)c(=O)n1Cc1ccc(Cl)cc1)n2C | nt | -13% | 1% | nt | nt
CC1CCCN(CCCOc2ccc(Br)cc2Cl)C1 (centres undefined) | -105* | -12% | 7% | 33 | -1%
CCOc1ccc(CNC(=O)C2CCCN(S(=O)(=O)c3ccc4c(c3)CCCC(=O)N4)C2)cc1 (centres undefined) | nt | -19% | 6% | nt | nt
CCOc1ccc(-n2c(CCc3ccccc3)n[nH]c2=S)cc1 | -1 | -15% | 1% | 6 | -1%
CCCCn1c(=N)c(S(=O)(=O)c2ccc(Cl)cc2)cc2c(=O)n3cccc(C)c3nc21 | nt | -3% | -8% | nt | nt
CC(C)NC(=S)N(C)C1(c2ccccc2Cl)CCCCC1=O (centres undefined) | -93* | -13% | 8% | -12 | 3%
OC1CCCN(CC(O)COc2ccc(-c3ccccc3)cc2)C1 (centres undefined) | -72* | -2% | 2% | 19 | 4%
CSc1nnc(CSCc2ccc(Cl)cc2Cl)n1-c1ccccc1 | -84* | 0% | -1% | -5 | -3%
O=C(CN1CCN(Cc2ccccc2)CC1)Nc1ccccc1-c1ccccc1 | -45 | -17% | 6% | -74* | 6%
O=C(CSc1nnc(-c2cccnc2)n1CCN1CCCCC1)Nc1cccc(Cl)c1 | -87* | -4% | 0% | 8 | 0%
CCOC(=O)c1cccc(NC(=O)c2cc(S(=O)(=O)N3CCCC3)cn2C)c1 | nt | 5% | -7% | nt | nt
Cc1ccc(C(=O)Nc2ccccc2C(=O)O)cc1S(=O)(=O)NC1CCCCC1 | -71* | -7% | -10% | 7 | 8%
CCc1ccc(CN2CCC(n3nccc3NC(=O)c3ccccc3C)CC2)cc1 | -101* | ? | -7% | -4 | -2%
C=C(C)C(O)/C=C/c1cccc(OC)c1 (centres undefined) | nt | -23%[15.3 µM] | nt | nt | nt
CCOC(=O)N1CCc2c(sc3ncn(Cc4ccc(F)cc4)c(=O)c23)C1 | -3 | -5% | 9% | -1 | 0%
Cc1ccc(S(=O)(=O)c2nc(-c3cccs3)oc2SCc2ccc(F)cc2)cc1 | nt | 2% | 15% | nt | nt
CC(Sc1nnc(C(F)(F)F)n1C)C(=O)Nc1ccc(N2CCOCC2)cc1 (centres undefined) | -186* | nt | -13% | -140* | -1%
O=C(Nc1cccc(-c2cccc(F)c2)c1)C1CCN(C2CCC2)CC1 | -91* | ? | 15% | -97* | 1%
CCCCn1c(=O)c2oc3ccccc3c2n(Cc2ccc(OC)cc2)c1=O | nt | -11% | -8% | nt | nt
CC1CCN(S(=O)(=O)N2CCC(C(=O)NCc3ccccc3Cl)CC2)CC1 | nt | 1% | -11% | nt | nt
O=C(N=C1SC2CS(=O)(=O)CC2N1c1ccc(Br)cc1F)C1CC1 (centres undefined) | 18 | 9% | 0% | -156* | -1%
OCC1(Cc2ccccc2)CCN(CCCC2CCCC2)CC1 | -75* | -10% | 6% | -35 | 2%
COc1cc(NS(=O)(=O)c2ccc(-c3cc(C)no3)cc2)cc(OC)c1 | nt | ? | 0% | nt | nt
SMILES | KCNH2 3.1 inh | Anesthetic bind | IDH1 R132H inh | hERG WT inh | S-ASM inh
COC(=O)c1cc(NC(=O)CC2CCCC2)cc(C(=O)OC)c1 | -73* | -3% | 8% | 0 | 2%
Cc1nn(C)c(Cl)c1CN1CCC(CO)(CCOc2ccccc2)CC1 | -14 | -7% | 5% | 11 | 9%
COc1ccc(CCNc2ncnc3c2nnn3C)cc1 | nt | ? | 23% | nt | nt
O=C(N=C1SC2CS(=O)(=O)CC2N1c1ccc(Br)cc1Cl)C1CC1 (centres undefined) | 6 | ? | 0% | 8 | -2%
CCCCCCSc1cc(-c2nc3cc(C)ccn3c2NCCCC)ccc1OC | -111* | nt | 3% | -80* | 72%
COc1ccc(NC(=O)N2CCc3c(sc4c3CCCC4)C2c2ccc(F)cc2)cc1 (centres undefined) | nt | 43% | 26% | nt | nt
CCN(CC(=O)Nc1ccc(OC)cc1)C(=O)Cc1cccs1 | -152* | nt | 0% | 0 | -3%

High-throughput results: PubChem, National Center for Advancing Translational Sciences (NCATS)
